Experiment: budding yeast growth modifiers under rapamycin – strain BY4716, OD600, 96 h, primary screen (AID 1091); note: test concentration not given here
Conditions: S. cerevisiae BY4716 + rapamycin, higher = more signal, called active from +8 up or from −8 down

z-score, inactive:
O=C1OCC=C[C@H]2OC34C=CCN(CCN5CCOCC5)C(=O)[C@H]3N(CCO)C(=O)[C@@H]4[C@@H]12 (stereo not given in full) -0.12
CCCCCCc1nc(-c2ccc(-c3ccc(Cl)c(Cl)c3)o2)cc2c1[Si](C(C)C)(C(C)C)O[C@H]2c1ccccc1 -1.35
O=C1C2C=CC(C(O)c3c(F)cccc3Cl)N(Nc3ccccc3F)C2C(=O)N1c1ccccc1 (stereo not given) 0.722
COc1ccc(C(O)C2C=CC3C(=O)N(C)C(=O)C3N2NC(=O)OC(C)(C)C)c2ccccc12 (stereo not given) 0.577
OCC1C=C(/C=C/c2ccccc2)CN1Cc1ccccc1Br (stereo not given) -1.4
CN1C(=O)C2C=CC(C(O)c3ccc(F)cc3)N(N(c3ccccc3)c3ccccc3)C2C1=O (stereo not given) 0.0933
CC(=CC1CCCCC1)[C@@H](NC(=O)c1cccnc1)c1ccc(-c2ccccc2)cc1 2.06
CCN(CC)c1ccc(N2CC=CC34O[C@@H]5C=CCOC(=O)[C@@H]5[C@H]3C(=O)N(CCCCCCO)[C@@H]4C2=O)cc1 (stereo not given in full) -0.975
C=C(CCCC)/C(=C/C[C@H](OC(=O)c1ccncc1)c1ccc(OCCO)cc1)c1cc(C(=O)OC)ccc1OC -0.676
COCCOC(=O)N1C(=O)[C@@]2(c3cc(C#CC4(O)CCCCCC4)ccc31)[C@H](c1ccccc1OCCO)N1[C@H](c3ccccc3)[C@H](c3ccccc3)OC(=O)[C@H]1[C@@H]2C(=O)N1CCc2cc(OC)c(OC)cc2C1 5.86
